Bioassay records deposited in PubChem BioAssay by National Center for Advancing Translational Sciences (NCATS).
Lassa entry inh: blocks Lassa virus binding to or entry into cells. Lassa virus pseudotype entry inhibition, cell reporter. Potency, µM (doses to about 37.9 µM), without a hit: top-dose activity change, negative = inhibition, hits mostly inhibitors. 300,000 compounds, 1.2% hits. AID 540256; calls by dose curve; tested in HEK293 cells; also: nearly all actives have a fitted effect of over 50% in size
Vaccinia Venus: vaccinia inhibition (Venus reporter); Vaccinia virus Venus reporter expression, fluorescence; Potency, µM (highest dose often 36.5 µM), for the others: at the highest dose activity change, negative = inhibition, most hits filed as inhibitors; 330,000 compounds, 0.46% hits; calls by dose curve; tested in A549 cells; also: nearly all actives have a fitted effect of over 30% in size
Sm TGR block: inhibitors of Schistosoma mansoni thioredoxin glutathione reductase; Q962Y6; purified TGR, DTNB reduction, TNB absorbance 405 nm; Potency, µM (doses to about 114 µM), inactives show top-dose activity change, negative = inhibition, hits mostly inhibitors; 360,000 compounds, 3% hits; AID 485364; active = well fitted inhibition curve with a large enough effect; inconclusive = small, poorly fitted or top-dose-only effect; inactive = no such curve, though single readings can be large or run the other way; also: nearly all actives have a fitted effect of over 60% in size
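Kinetic colorimetric format: TGR-catalysed, NADPH-driven DTNB reduction monitored via TNB absorbance. Enzyme dispensed at 20 nM; compound exposure 15 min at room temperature before reaction start.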
FMDV inh: blocks foot and mouth disease virus | Potency, µM (doses to about 57.9 µM), for inactives: at the highest dose activity change, negative = inhibition, most hits filed as inhibitors | 410,000 compounds, 1.2% hits | FMDV antiviral cell-based qHTS; calls by dose curve; tested in HEK293T cells; also: read-out not given here; nearly all actives have a fitted effect of over 45% in size
Marburg entry inh: inhibitors of Marburg virus binding or cell entry; 300,000 compounds, 1.8% hits; Potency, µM (titrated, usually from 37.8 µM), for inactives: at the highest dose activity change, negative = inhibition, most hits filed as inhibitors; Marburg virus pseudotyped entry inhibition, cell reporter; calls by dose curve; tested in HEK293 cells
VACV mCherry inh: inhibitors of vaccinia virus infection (mCherry reporter signal); Vaccinia virus mCherry reporter infection, fluorescence; Potency, µM (titrated, usually from 36.5 µM), inactives show at the top dose activity change, negative = inhibition, usual class: inhibitors; 310,000 compounds, 0.63% hits; calls by dose curve; tested in A549 cells; also: nearly all actives have a fitted effect of over 35% in size
* marks the source's active call; other numbers are inactive results; i = inactive; u = inconclusive; x = no result given; [ ] = remark or other dose. Shown are actives, neighbours in structure and some others; about 5.4% of the full set was active somewhere. % is scaled to controls: 0 for no effect and ±100 for the full control effect; potency is read from the fitted curve at half-maximal effect.

SMILES	Lassa entry inh	Vaccinia Venus	Sm TGR block	FMDV inh	Marburg entry inh	VACV mCherry inh
COCC(=O)Nc1nc2n(n1)C(c1ccc(Cl)cc1)CC(c1ccc(OC)cc1)N2 (stereo unspecified)	-17%	-13%	25µM*	u	-8%	-26%
COc1ccccc1N1C(=O)C(Cl)=C(Nc2ccccc2O)C1=O	-7%	16%	8.9µM*	42%	-12%[46.1 µM]	-15%
CCOC(=O)c1c(NC(=O)CSc2nc3ccc(C)cc3[nH]2)sc2c1CC(C)(C)NC2(C)C	10µM*	u	6%	-23%	u	-25%
Cn1c(=O)c(NCCc2ccccc2)c2c3c(cccc31)C(=O)c1ccccc1-2	-1%	i	-9%	0%	-12%	27%
Cc1cccc(N(CC(=O)NCCSCc2ccc(Cl)cc2)S(C)(=O)=O)c1C	13µM*	-25%	-13%	0%	u	u
Cc1ccc(-n2nc3ccc(NC(=O)c4cc5ccccc5o4)cc3n2)cc1	19%[46.1 µM]	0%	7%	28%	x	-10%
CCOC(=O)c1c(NC(=O)/C=C\C(=O)O)sc(C)c1-c1ccccc1	-13%	-10%	x	u	-23%[46.1 µM]	-4%
CCOC(=O)C(=Cc1ccc(-n2ccnc2)cc1)C(=O)OCC	u	u	13µM*	22µM*	u	u
O=C(N/N=C/c1ccc2c(c1)OCO2)c1cc(-c2ccc(F)cc2)nc2ccccc12	0.58µM*	-29%	1%	22%	u	-13%
CCc1ccc(-n2nc(CO)c(C(=O)NCCCCc3ccccc3)n2)cc1	8%[46.1 µM]	-12%	-3%	5%	13%[46.1 µM]	-13%
N#CCCn1cc(C=C2C(=O)NC(=O)NC2=O)c(-c2ccccc2)n1	-15%[46.1 µM]	-3%	-13%	2%	-18%[46.1 µM]	i
CCOc1ccc(C(C)=O)cc1COC(=O)c1ccc2c(c1)NC(=O)CS2	x	x	11µM*	u	x	x
CC(=O)N(C)c1ccc(N=Cc2cc3c(cc2[N+](=O)[O-])OCO3)cc1	-18%	0%[7.34 µM]	x	-18%	7%[46.1 µM]	-10%[7.34 µM]
O=C(Nc1cccc(S(=O)(=O)N2CCCCC2)c1)c1ccc(OCC2CCCO2)cc1 (stereo unspecified)	u	-3%	-1%	u	u	i
NS(=O)(=O)c1ccc(CNC(=O)/C=C/c2cccc(Cl)c2)cc1	1%	-8%	3%	-17%	27%	i
COc1ccc(-c2nc(SCC(=O)NCCCc3ccccc3)n[nH]2)cc1	u	-22%	-1%	-10%	x	-20%
Cc1cc(C)n(-c2cccc(C(=O)NCC3Cc4cccc(-c5cccnc5)c4O3)c2)n1 (stereo unspecified)	x	-24%	x	u	x	i
CC1=CC(c2ccc(Cl)cc2)n2nc(N3C(=O)CCC3=O)nc2N1 (stereo unspecified)	1%	x	-5%	6%	19%	x
C=CCOc1cccc(C2C(C(=O)c3ccco3)=C(O)C(=O)N2Cc2ccco2)c1 (stereo unspecified)	x	1%	32µM*	64%	-1%[46.1 µM]	-3%
CN(Cc1cccnc1)Cc1c(C(=O)N2CCc3ccccc3C2)nc2ccc(Cl)cn12	x	x	32µM*	-23%	x	x
COCc1ccc(C(=O)N2CCCC(CCC(=O)NCc3ccccc3F)C2)o1 (stereo unspecified)	2%	-20%	-34%	38%	5.6µM*	-12%
Cc1cn([C@H]2C[C@H](O)[C@@H](/C=C/C(=O)NCCc3ccc(S(N)(=O)=O)cc3)O2)c(=O)[nH]c1=O	x	-5%	x	-4%	x	18%
CC(C)(C)OC(=O)N1CCC(c2c(C(=O)NCCCN3CCc4ccccc4C3)cnn2-c2ccccc2)CC1	u	-11%	0%	-5%	x	-16%
Cn1c(=O)oc2cc(S(=O)(=O)N3CCCC(C(=O)Nc4ccc(Br)cc4F)C3)ccc21 (stereo unspecified)	-2%[46.1 µM]	-9%	-6%	-13%	u	-2%
Cc1cnc(CNC(=O)CC2C(=O)NCCN2Cc2cccc(F)c2F)cn1 (stereo unspecified)	1%[46.1 µM]	-3%	18µM*	12%	u	-13%
SMILES	Lassa entry inh	Vaccinia Venus	Sm TGR block	FMDV inh	Marburg entry inh	VACV mCherry inh
C=CC[C@@H]1C=C[C@@H](Oc2ccc(OC)cc2)[C@@H](COC(=O)c2ccc(Br)cc2)O1	x	x	x	x	-4%[14.2 µM]	x
COc1ccc(-n2c(C)cc(/C=N/Nc3nnc(C)n3N)c2C)cc1	-17%	u	u	-10%	u	11µM*
O=C1CCCCC1Sc1nnc(-c2ccc3c(c2)OCO3)o1 (stereo unspecified)	u	-6%	-11%	4µM*	5.6µM*	-9%
Cc1ccc(N2C(=O)C3C4C=CC(CNC(=S)Nc5ccc(F)cc5)(O4)C3C2=O)cc1 (stereo unspecified)	-2%	-15%	3.2µM*	0%	u	-16%
O=C(N/N=C/C=C/c1ccco1)/C(=C/c1ccccc1)NC(=O)c1ccccc1	-22%	-17%	45µM*	9%	3%	0%
CCCC(=O)OCCNc1cc(SCCC(=O)OC)c2nonc2c1[N+](=O)[O-]	9%	-9%	3.5µM*	-14%	u	0%
Cn1cc(-c2cnc3c(NC=O)cc(-c4cccc(C(F)(F)F)c4)cn23)cn1	x	u	x	-21%	x	10µM*
CCCn1c(=N)n(CC(O)COc2cccc(C)c2)c2ccccc21 (stereo unspecified)	-20%	x	-20%	u	8.2µM*	x
O=C(c1ccc2c(c1)OCO2)N(Cc1cc2ccc(F)cc2nc1N1CCC(O)CC1)CC1CCCO1 (stereo unspecified)	x	38%	x	-7%	x	12%
CCOc1ccc(C(c2c(O)cc(C)n(CCOC)c2=O)N2CCN(c3ccccc3F)CC2)cc1 (stereo unspecified)	-26%[46.1 µM]	-9%	10µM*	-26%	x	-11%
COc1cccc([C@@H]2[C@@H](C)CC[C@@H]3C(=O)NC[C@H](O)CN32)c1	x	x	x	x	-11%[14.2 µM]	x
Cc1ccc(N(Cc2cc3ccc(C)cc3[nH]c2=O)C(=O)c2ccco2)cc1	x	23%[7.34 µM]	2.2µM*	1%	x	12%[7.34 µM]
O=S(=O)(c1ccc2c(c1)CCCC2)N1CCN(c2nc(-c3ccccc3)nc3ccccc23)CC1	x	-10%	x	x	x	-13%
CC/C(=N\Nc1ccccc1)c1c(O)n(C)c(=O)n(C)c1=O	-1%	-20%	-3%	u	0%	-1%
CCCCCCCCCCCCCCCC(=O)NC[C@@H](COP(=O)([O-])OCC[N+](C)(C)C)OCC	x	x	x	x	6.5µM*	x
COC(=O)C1=C(C)NC(C)=C(C(=O)OC)C1c1ccc(-c2cccc(Cl)c2Cl)o1	-8%	-15%	u	-5%	-3%	u
CCC(=O)Nc1cccc(C(=O)/C=C/c2ccc(F)cc2)c1	u	x	u	-25%	15µM*	x
Clc1ccc(-c2cc(C3CCNCC3)[nH]n2)cc1	-22%	-7%	-15%	-8%	u	-19%
Cc1cc(N2CCN(C)CC2)nc2ccc(NC(=S)NCCCN3CCc4ccccc4C3)cc12	u	-27%	u	-12%	4µM*	-26%
Cn1c(=O)c2c(nc(SCC(=O)Nc3ccccc3F)n2Cc2ccccc2F)n(C)c1=O	9%[46.1 µM]	-21%	4%	0%	7%[46.1 µM]	-14%
CCOC(=O)c1c(NC(=O)Cc2ccccc2)sc2c1CCN(C)C2	x	-11%	23%	-1%	x	-11%
